Source: PubChem
The entries come from a sample that favours hits as a whole.
Pf Dd2 inh – blocks in vitro growth of P. falciparum Dd2; P. falciparum Dd2 growth, SYBR Green, 72 h; 120,000 compounds, 4.3% hits; AID 1347417; Potency, µM (highest dose often 28.9 µM), most hits filed as inhibitors; active means well fitted inhibition curve with a large enough effect; further: nearly all actives have a fitted effect of over 65% in size
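Infected erythrocytes (Dd2, 0.3% parasitemia, 2.5% hematocrit final) are added to compound in RPMI-1640/Albumax II medium, grown 72 h at 37C in low oxygen, then lysed with saponin/Triton-X containing SYBR Green and read by fluorescence.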
Hits are given with their value; . = inactive; [ ] = dose if it differs, or a comment.

SMILES | Pf Dd2 inh
CC(=O)N1CCc2c(sc3c2c(=O)n(-c2ccccc2)c(=O)n3CC(=O)Nc2ccccc2)C1 | .
CCOc1ccccc1NC(=O)Cn1c(=O)n(-c2ccc(F)cc2)c(=O)c2c1cc(C)n2C | .
COC(=O)c1ccc2nc(C[C@@H]3C[C@@H](C(C)C)[C@H](CNC(=O)c4cnccn4)C=C3C)[nH]c2c1 | .
Cc1cccc(OCCCCn2c(C3CC(=O)N(c4ccc(C)cc4C)C3)nc3ccccc32)c1 (stereo not drawn) | 11.2µM
O=C(NC1CCCCC1)c1ccc2c(c1)sc1nc(-c3ccc(F)cc3)cn12 | .
CC(C)C(=O)N1CCC2(COc3ncccc3S(=O)(=O)N2)C1 (stereo not drawn) | .
COC(=O)C1=C(C)N=C2SC=C(CC(=O)Nc3ccc(F)cc3)N2C1c1ccc(OC)cc1OC (stereo not drawn) | .
CC(C)NC(=O)c1cc2n(n1)CC(c1ccc3c(c1)OCO3)OC2 (stereo not drawn) | .
COc1ccc(NC(C)(C)C(=O)N2CCC3(CCN(C)CC3)C2)cc1 | .
O=C1NC2(CCN(Cc3ccc(F)cc3)C2)Oc2ccccc21 (stereo not drawn) | 11µM
CC(C)Cc1cnc(-c2ccccc2)[nH]1 | 16µM
COc1ccc(NC(=O)c2nc(-c3ccc(C)cc3)n3c2CCCCC3)c(OC)c1 | .
Cc1nc(C(=O)N2CCC(c3nnc(CN4CCCC4)n3C)CC2)cs1 | .
COc1ccccc1C(=O)N1CCc2nc(C3CC3)nc(-c3ccc(Cl)cc3)c2C1 | 11.2µM
O=C(NCc1ccccc1)C1Cn2cccc2C(=O)N1Cc1cccnc1 (stereo not drawn) | .
COc1cc(Cl)c(C)cc1NC(=O)CN1c2ccccc2S(=O)(=O)c2ccccc21 | .
O=c1oc2c3c(ccc2c2ccccc12)OCN(Cc1ccc(Cl)cc1)C3 | 10µM
Cc1ccc(Cl)cc1N1CCN(C(=O)C2CCN(S(=O)(=O)c3c(C)noc3/C=C/c3ccccc3F)CC2)CC1 | .
Cc1noc([C@@H]2CC(F)(F)CN2C(=O)c2ccco2)n1 | .
Cn1cc(S(=O)(=O)c2cccc(Cl)c2)c(=O)c2cc(F)c(N3CCN(c4ccccc4)CC3)cc21 | .
CN(C)CCNC(=O)c1cc2n(n1)CCCN(C(=O)[C@@H]1CCCN1)C2 | .
CN(C)C(=O)N1CCN(C2CCNCC2)C(=O)C1 | .
Cc1cnc(-c2cccnc2)n1C1CCCN(CC2CCCCC2)C1 (stereo not drawn) | 11.2µM
CC(C)NC(=O)O[C@@H]1CC[C@]2(C)C(CC[C@@H](O)[C@H]2CC(=O)NCc2ccco2)[C@]1(C)CO (stereo partly drawn) | .
CC(=O)N1CC2(Cc3ccccc31)CN([S+](=O)([O-])c1cccs1)C2 | .
SMILES | Pf Dd2 inh
CCOC(=O)c1cccc(NC(=O)c2cc3c(-c4cccc(OC)c4)nn(C)c3s2)c1 | .
Cc1c(C(=O)N2CCC3(CC2)CC(C(=O)O)N(C)C3)c[nH]c(=O)c1C#N (stereo not drawn) | .
COC(=O)c1c(NC(=O)/C=C/c2ccc(OC)cc2)sc2c1CCC2 | .
CN(CCCc1cnn(C)c1)C(=O)[C@H]1CNC[C@@H](C(=O)N2CCOCC2)C1 | .
COc1ncccc1CN1CCC2(CC1)OC(=O)N(Cc1ccccc1C#N)C2(C)c1ccccc1 (stereo not drawn) | 4.47µM
Cc1ccc(-n2c(=O)c3cccnc3n2CC(=O)Nc2ccc(C)cc2Cl)cc1 | .
Cc1ccc(OCCn2c(COc3ccc(Cl)cc3)nc3ccccc32)cc1 | .
COCCC(=O)N1C[C@H]2OC(=O)N(CCc3ccc(OC)cc3)[C@H]2C1 | .
C[C@@H](NC(=O)C1CCCC1)c1c(-c2ccc(Cl)cc2)noc1C(=O)O | .
C=Cc1ccc(Cn2c(C)c(CNCc3ccccc3C)c(C(=O)O)c2C)cc1 | .
Cn1ncc(CN2CC[C@@H]3[C@@H](CCC(=O)N3CCCN)C2)c1C1CC1 | .
Cc1ccc(Cc2nc3ccccc3nc2SCC(=O)N2CCN(c3ccc(F)cc3)CC2)cc1 | .
CNc1nc(C(=O)N2CCC3(CC2)c2nc[nH]c2CCN3C)cs1 | .
CN1CCCCCCN(C(=O)c2ccoc2)[C@H]2CCC[C@H]2C1=O | .
CC1=C[C@@H](CNC(=O)Cn2cnnn2)[C@H](C(C)C)C[C@H]1Cc1nc2ccccc2[nH]1 | .
COC(=O)N1CC2(Cc3ccccc3N([S+](C)(=O)[O-])C2)C1 | .
CCS(=O)(=O)N1CCCC(Cc2ncc(C)n2C(C)C)C1 (stereo not drawn) | .
CCNC(=O)N1CCC(CCOc2ccccc2)C1 (stereo not drawn) | .
COC(=O)C1=CN(CC(=O)N(C)c2ccccc2)S(=O)(=O)N=C1C | .
Cc1ccc(C(=O)N2CCN(c3cc(-c4cccs4)[nH]n3)CC2)cc1 | .
Cc1nc(-c2ccccc2OC2CN(C(=O)c3cnn(C)c3)C2)no1 | .
COc1cc(F)ccc1-c1ccnc2nc(C3CCCCC3)nn12 | .
CC(=O)N1CCC(NC[C@@H]2C=C(C)[C@H](Cc3nc4ccc(C)cc4[nH]3)C[C@H]2C(C)C)CC1 | 11µM
Cc1ccc(F)c(OC2(C(=O)O)CCN(c3cnc4ccccc4n3)CC2)c1 | .
CCOCCCNCc1ccc(-c2ccccc2)o1 | 11µM
SMILES | Pf Dd2 inh
COc1cccc(C(=O)N2CC3CC(C2)[C@H]2CCCC(=O)N2C3)c1 (stereo partly drawn) | .
O=C(Cn1ccn2nc(-c3ccccc3)c(CO)c2c1=O)N1CCN(c2ccccc2F)CC1 | .
CCN(CC)Cc1nc(C2(O)CCN(CC3CC3)CC2)cs1 | .
CC(C)NC(=O)N1CCC2(CC1)CN(Cc1ccncc1)Cc1ccccc1O2 | .
O=C(CC(c1ccccc1)c1ccccc1F)NCc1cccnc1 (stereo not drawn) | .
Cc1cc(C(N)=O)c(-c2c(C)n[nH]c2C)nc1C | .
COc1cccc(NC(=O)Cn2c(=O)n(-c3ccc(Cl)cc3)c(=O)c3sc4ccccc4c32)c1 | 11µM
Cc1oc2c(c1C(=O)N1CCOCC1)CN(Cc1cccnc1)CC2 | .
Cc1ccc(CNC(=O)CCC(=O)N2CCSc3ccccc32)cc1 | .
O=C(O)C1=NOC2CN([S+](=O)([O-])C3CCCC3)CC12 (stereo not drawn) | .
Cc1nn(-c2cccc(Br)c2)c(C)c1[C@@H]1C=C[C@@H](NC(=O)CC(C)(C)CC(=O)O)C1 | 8.9µM
Cc1cc(C)c(NS(=O)(=O)c2ccc3c(c2)CC(C)N3C(=O)C2CCC2)c(C)c1 (stereo not drawn) | .
O=C(CC1CCN(C(=O)c2cc(F)ccc2F)C1)NC1CC1 (stereo not drawn) | .
Cc1cn2nc(C(=O)Nc3ccc(F)cc3C)cc2c(N2CCSCC2)n1 | .
CC(C)(CC(=O)O)CC(=O)N[C@H]1C[C@H]2C(=O)Nc3ccc(-c4ccsc4)cc3C(=O)N2C1 | .
O=C(NCCCc1ccccn1)c1ccc(C2CCCNC2)cc1 (stereo not drawn) | .
CC(C)(C)CN1CCNc2cc(Nc3cccnc3)ncc2C1 | .
OCC1CN(C2CCC2)CC12CCN(Cc1cc(F)c(F)c(F)c1)CC2 (stereo not drawn) | .
CCOCCNc1ncnc2c1CN(C1CCC1)C(=O)CN2C | .
Cc1cnc(CCNC(=O)c2n[nH]c3ccccc23)n1C1CCCC1 | 3.2µM
